The source of these data is PubChem BioAssay (Tox21).

SMILES strings stand for the structures. Unmarked numbers belong to inactive results. Results filed as inconclusive are left out. Activity calls are given as the source filed them. Unless noted, the call rests on the fitted dose curve; in most records, active means well fitted curve in the direction sought with a large enough effect in the repeat runs; inconclusive means weak or mixed curves; inactive means no such curve, though single readings can be large; an effect the other way counts as inactive or inconclusive.

Assay [1] deals with Luciferin 4-monooxygenase (Photinus pyralis) (UniProt P08659). The assay is described as follows: qHTS assay to identify small molecule inhibitors of firefly luciferase (AID 1224835). Further: nearly all actives have a fitted effect of over 25% in size. Summed up: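 Biochemical qHTS: compounds run as interplate titrations against purified firefly enzyme, with D-luciferin and ATP each at its KM concentration. Light output recorded by CCD imaging.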
Sequence of Luciferin 4-monooxygenase (Photinus pyralis) (P08659 whole entry, looked up): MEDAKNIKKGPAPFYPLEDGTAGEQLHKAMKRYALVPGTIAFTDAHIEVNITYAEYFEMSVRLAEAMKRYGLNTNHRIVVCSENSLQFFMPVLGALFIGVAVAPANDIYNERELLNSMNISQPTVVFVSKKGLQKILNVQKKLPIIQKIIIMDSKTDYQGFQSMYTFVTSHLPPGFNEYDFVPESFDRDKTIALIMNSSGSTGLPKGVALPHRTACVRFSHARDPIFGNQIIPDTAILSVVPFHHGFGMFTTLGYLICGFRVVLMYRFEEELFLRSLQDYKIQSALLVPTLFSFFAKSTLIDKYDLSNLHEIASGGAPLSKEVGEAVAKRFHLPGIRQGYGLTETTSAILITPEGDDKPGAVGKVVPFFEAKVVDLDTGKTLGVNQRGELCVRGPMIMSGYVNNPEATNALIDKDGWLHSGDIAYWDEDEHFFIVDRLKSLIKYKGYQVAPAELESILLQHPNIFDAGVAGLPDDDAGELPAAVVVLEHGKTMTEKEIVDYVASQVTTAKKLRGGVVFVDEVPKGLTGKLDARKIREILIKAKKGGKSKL
For orientation: Quantitative high-throughput screening tests each substance at several concentrations.

Assay [2] is described as follows: qHTS assay to identify small molecule agonists of the constitutive androstane receptor (CAR) signaling pathway - cell viability counter screen (AID 1224836). Further: nearly all actives have a fitted effect of over 45% in size. In short, it runs like this:
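23 h treatment, 37 C, 5% CO2. Cell line: HepG2 stably expressing hCAR with a CYP2B6-2.2kb construct. Co-treatment: PK11195, 0.75 uM final. Read-out: CellTiter-Fluor fluorescence intensity.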

Assay [3] is described as follows: qHTS assay to identify small molecule antagonists of the constitutive androstane receptor (CAR) signaling pathway - cell viability counter screen (AID 1224837). Further: nearly all actives have a fitted effect of over 45% in size. Summed up: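 Using CellTiter-Fluor, viability is scored in HepG2 cells stably carrying hCAR and a 2.2kb CYP2B6 reporter after 23 hr compound exposure across 15 concentrations, with CITCO present at 50 nM.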

The target in assay [4] is Nuclear receptor subfamily 1 group I member 3 (Homo sapiens) (UniProt Q14994). Briefly: qHTS assay to identify small molecule agonists of the constitutive androstane receptor (CAR) signaling pathway (AID 1224839). Further: nearly all actives have a fitted effect of over 15% in size. In short, it runs like this:
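Compounds tested at 15 concentrations on HepG2 cells stably harbouring hCAR and CYP2B6-2.2kb reporter constructs, co-treated with PK11195 (0.75 uM final), 24 h at 37 C; luminescent reporter signal quantified.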

Assay [5] in a line: qHTS assay to identify small molecule antagonists of the estrogen related receptor signaling pathway with the pleiotropic PPARgamma coactivator (PGC) from Tox21 10K library - cell viability counter screen (AID 1224840; active means well fitted cell-killing curve with a large enough effect in the repeat runs, not every such curve was filed as active; further: nearly all actives have a fitted effect of over 40% in size). In short, it runs like this: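 Here the PGC/ERR cells serve as a cytotoxicity control: they are exposed to compounds for 17.5 hours at 37 C, and live-cell signal is quantified using CellTiter-Fluor fluorescence.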

The nature of assay [6]: qHTS assay to identify small molecule antagonists of the estrogen related receptor signaling pathway with the pleiotropic PPARgamma coactivator (PGC) from Tox21 10K library (AID 1224841; call rule not given here; further: actives are mostly falling curves and most rising ones were filed inactive; nearly all actives have a fitted effect of over 50% in size). Summed up:
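Each well held 2,000 PGC/ERR cells, pre-incubated six hours (37 C, 5% CO2). Test substances in DMSO were added by pin tool and left for 18 h at 37 C before luciferase detection by One-Glo.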

Assay [7] can be described thus: qHTS assay to identify small molecule agonists of the estrogen related receptor signaling pathway with the pleiotropic PPARgamma coactivator (PGC) from Tox21 10K library (AID 1224842). Further: nearly all actives have a fitted effect of over 15% in size. In short, it runs like this: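 PGC/ERR reporter cell line, 2,000 cells per well, incubated 6 h at 37 C before 23 nL compound in DMSO was added. After 18 h at 37 C, One-Glo luminescence read following 30 min at room temperature.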

Assay [8] can be described thus: qHTS assay to identify small molecule agonists of the hypoxia (HIF-1) signaling pathway - cell viability counter screen (AID 1224844; calls by dose curve; further: nearly all actives have a fitted effect of over 50% in size). Summed up: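 Multiplexed with the HRE beta-lactamase assay, this viability read used CellTiter-Glo luminescence (30 min, RT) on HRE-bla ME-180 cells treated 17 hrs with compounds in 0.5% dialyzed FBS medium.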
Assay [9] is described as follows: qHTS assay to identify small molecule agonists of the hypoxia (HIF-1) signaling pathway (AID 1224846; active means well fitted activation curve with a large enough effect in the signal ratio in the repeat runs, not every such curve was filed as active; the % refers to the signal ratio). Summed up: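 Hypoxia-pathway activation was scored as increased beta-lactamase from an HRE-controlled reporter in ME-180 cells; plated at 2,000 cells per well with 0.5% dialyzed FBS, they were exposed 17 hrs to compounds and then given CCF4-AM.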
Assay [10] is described as follows: qHTS assay to identify small molecule agonists of H2AX - cell viability counter screen (AID 1224847; calls by dose curve; further: top concentration of the series differs between compounds; nearly all actives have a fitted effect of over 30% in size). In short, it runs like this:
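Compounds tested at 15 concentrations were incubated 3 hr at 37C with wild-type CHO-K1 cells; cellular ATP-based luminescence (CellTiter-Glo) indicated viability.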

Assay [11] in a line: qHTS assay to identify small molecule antagonists of the estrogen related receptor (ERR) signaling pathway from Tox21 library (AID 1224848). Further: nearly all actives have a fitted effect of over 50% in size. Summed up: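 ERR reporter cell line (from NTP) seeded 2,000 cells/well, rested 6 h at 37 C/5% CO2, then pin-dosed with compounds in DMSO. After 18 h at 37 C, ONE-Glo added; luminescence read after 30 min at room temperature.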
A short description of assay [12]: qHTS assay to identify small molecule agonists of the estrogen related receptor (ERR) signaling pathway from Tox21 library (AID 1224849; calls by dose curve; further: nearly all actives have a fitted effect of over 15% in size). The following applies: ERR reporter cell line, ONE-Glo luciferase, 18 h; at 92.4 µM (top of the series) unless noted. In short, it runs like this: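 Six hours post-seeding at 37 C/5% CO2, ERR cells receive DMSO-solubilised compounds; after 18 h at 37 C, ONE-Glo reagent is applied and luminescence recorded.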

Assay [13] is described as follows: qHTS RealTime-Glo MT Cell Viability Assay in HepG2 cells - 24 hour (AID 1224867). Further: nearly all actives have a fitted effect of over 50% in size. In short, it runs like this: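 Cells + NanoLuc/prosubstrate dispensed (600 cells/well) → 5 h at 37 C/5% CO2 → compounds in DMSO transferred → 40 h incubation at 37 C, luminescence read at 0, 8, 16, 24, 32, 40 h.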
Assay [14] in a line: A CellTox Green Cytotoxicity Assay to monitor cytotoxicity in HEK293 cells - 0 hour (AID 1224869). Further: nearly all actives have a fitted effect of over 50% in size. Further: potency means the concentration at half of the fitted maximal effect. In short, it runs like this:
(§1)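 Seeding of HEK293 cells together with cytotoxicity dye preceded a 5 h incubation at 37 C/5% CO2. Test compounds in DMSO were then added and fluorescence monitored across 40 h.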

The nature of assay [15]: qHTS RealTime-Glo MT Cell Viability Assay in HepG2 cells - 40 hour (AID 1224870). Further: nearly all actives have a fitted effect of over 50% in size. In short, it runs like this:
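HepG2 cells (600/well) mixed with RealTime-Glo MT reagent, settled 5 h at 37 C/5% CO2 before compound addition. Nonlytic NanoLuc luminescence from viable-cell prosubstrate reduction read repeatedly during 40 h treatment at 37 C.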

Assay [16] in a line: A CellTox Green Cytotoxicity Assay to monitor cytotoxicity in HEK293 cells - 40 hour (AID 1224871). Further: nearly all actives have a fitted effect of over 45% in size. Further: potency means the concentration at half of the fitted maximal effect. In short, it runs like this:
as §1

Assay [17] has as its target Thyrotropin receptor (Homo sapiens) (UniProt P16473). Briefly: qHTS assay to identify small molecule agonists of the thyroid stimulating hormone receptor (TSHR) signaling pathway (AID 1224843; calls by dose curve; further: nearly all actives have a fitted effect of over 45% in size). Summed up: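 TSHR-HEK293 cells in agonist mode, 30 min room-temperature step, then cAMP measured by competitive HTRF (cAMP-d2 with anti-cAMP cryptate) after 1 h at room temperature. Tested at 15 concentrations in triplicate.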

The nature of assay [18]: qHTS assay to identify small molecule agonists of H2AX (AID 1224845; active means well fitted activation curve with a large enough effect in the signal ratio in the repeat runs, not every such curve was filed as active; the % refers to the signal ratio). In short, it runs like this:
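Wild-type CHO-K1 cells, plated overnight, exposed 3hr at 37C to 15 concentrations (0.76% DMSO final). Lysed, then HTRF anti-pH2AX (S139) cryptate and anti-H2AX-d2 antibodies, 24 hr room temperature; 665/620 nm emission read.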

A short description of assay [19]: qHTS RealTime-Glo MT Cell Viability Assay in HEK293 cells - 32 hour (AID 1224868). Summed up:
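Tox21 10K qHTS, HEK293, 600 cells/well, RealTime-Glo reagent co-dispensed with cells; 5 h preincubation, compound by pintool, 37 C, luminescence at 0–40 h.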

For assay [20], the target named is Nuclear receptor subfamily 1 group I member 3 (Homo sapiens) (UniProt Q14994). Briefly: qHTS assay to identify small molecule antagonists of the constitutive androstane receptor (CAR) signaling pathway (AID 1224838).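 Further: HepG2 cells stably expressing hCAR with CYP2B6 luciferase reporter stimulated by CITCO; nearly all actives have a fitted effect of over 40% in size.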 In short, it runs like this:
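Reporter luminescence was quantified after 24 h exposure of hCAR/CYP2B6-2.2kb double-stable HepG2 cells to compounds at 15 concentrations in the presence of 50 nM CITCO final.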
On the % scale 0 is the no-effect control and ±100 the full control effect.

Sequence of Nuclear receptor subfamily 1 group I member 3 (Homo sapiens) (Q14994 whole entry, looked up): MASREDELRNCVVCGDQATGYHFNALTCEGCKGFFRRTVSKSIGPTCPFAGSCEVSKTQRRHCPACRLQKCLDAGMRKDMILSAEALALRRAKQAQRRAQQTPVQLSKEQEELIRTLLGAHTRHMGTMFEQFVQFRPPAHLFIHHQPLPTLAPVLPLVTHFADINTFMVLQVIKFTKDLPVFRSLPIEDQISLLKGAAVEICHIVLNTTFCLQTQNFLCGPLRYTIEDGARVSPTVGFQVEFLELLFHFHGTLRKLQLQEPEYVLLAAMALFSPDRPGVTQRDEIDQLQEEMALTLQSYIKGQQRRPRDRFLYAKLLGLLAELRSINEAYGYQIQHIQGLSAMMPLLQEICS
Sequence of Thyrotropin receptor (Homo sapiens) (P16473 whole entry, looked up): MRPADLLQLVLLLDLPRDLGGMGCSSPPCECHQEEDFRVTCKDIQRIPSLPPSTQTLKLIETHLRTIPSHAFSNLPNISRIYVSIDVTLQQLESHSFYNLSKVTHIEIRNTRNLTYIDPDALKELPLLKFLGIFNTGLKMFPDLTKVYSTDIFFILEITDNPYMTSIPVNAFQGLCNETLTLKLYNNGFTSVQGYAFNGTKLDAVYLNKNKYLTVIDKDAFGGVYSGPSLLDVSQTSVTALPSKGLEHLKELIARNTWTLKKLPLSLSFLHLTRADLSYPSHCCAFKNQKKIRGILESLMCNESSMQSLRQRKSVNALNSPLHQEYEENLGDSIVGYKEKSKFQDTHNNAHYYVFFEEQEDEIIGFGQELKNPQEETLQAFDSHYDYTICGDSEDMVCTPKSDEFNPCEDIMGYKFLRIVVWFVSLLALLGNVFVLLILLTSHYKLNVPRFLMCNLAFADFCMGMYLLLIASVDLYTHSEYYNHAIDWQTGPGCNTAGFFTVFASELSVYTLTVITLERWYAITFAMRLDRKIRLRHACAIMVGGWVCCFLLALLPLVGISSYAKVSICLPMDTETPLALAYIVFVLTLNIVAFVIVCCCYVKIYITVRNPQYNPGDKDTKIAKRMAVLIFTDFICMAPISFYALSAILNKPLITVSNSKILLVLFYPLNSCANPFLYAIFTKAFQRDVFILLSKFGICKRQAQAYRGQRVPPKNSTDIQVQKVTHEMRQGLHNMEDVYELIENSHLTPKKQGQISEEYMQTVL

Turning to `CCCCCCCCOC(=O)CCCCCCCCC(=O)OCCCCCCCC`, the Potency result in assay [1], in assay [2], in assay [3], in assay [4], in assay [5] and in [6] was “inactive” each time. The Potency result in assay [7], in assay [8], in assay [10], in assay [11], in assay [13] and in assay [14] was “inactive” in each case. Besides, the Potency result in assay [15] and in assay [16] was “inactive” each time. Moreover, the result in assay [9] was inactive. Moreover, the activity change, positive = activation in [12] is 3.45%.
Turning to `O=C1CCC(C2CCCCC2)CC1`, the Potency entry in [1], in [2], in assay [3], in assay [5], in [6] and in assay [7] was “inactive” throughout. Besides, the Potency result in assay [17], in assay [8], in [18], in assay [11], in [13] and in [15] was “inactive” each time. In addition, the call in assay [9] was inactive. In addition, the activity change, positive = activation in assay [12] was -9.72%. For the same compound, the Potency in assay [14] was 43.6 µM (active); in assay [16] it was 49 µM (active).
Consider `NC(=O)Cc1cccc(C(=O)c2ccccc2)c1N`, for which the Potency entry in [1], in assay [2], in assay [3], in assay [4], in [5] and in assay [8] was “inactive” each time. The Potency entry in [18], in assay [10], in assay [13], in assay [19], in [14] and in assay [16] was “inactive” in each case. Besides, in [9], the result was inactive.
Turning to `O=C(O)CN(CCN(CC(=O)O)CC(=O)O)CCN(CC(=O)O)CC(=O)O`, in assay [1], the activity change, negative = inhibition is 2.77% [at 23.6 µM]. Further, the viability change, negative = cytotoxic in assay [2] was -25% [at 19 µM]; in assay [5] it was 0.226% [at 19 µM]. The activity, negative = inhibition in [20] was -23.7% [at 19 µM]; in assay [6] it was 0.933% [at 19 µM]; in [11], 11.2% [at 19 µM]. The results for the activation in assay [4] and in assay [7] were -1.04% [at 19 µM] and 0.186% [at 19 µM], respectively. For the same compound, the values for the activity change, negative = cytotoxicity in assay [8], in [10] and in [13] were -7.94% [at 15.8 µM], 0.16% [at 31.6 µM] and 0.5% [at 15.8 µM], respectively. In addition, in assay [12], the activity change, positive = activation was 5.66% [at 19 µM]. Further, the cytotoxicity in [14] was 4.99% [at 15.8 µM]. In addition, in assay [15], the activity change, negative = cytotoxic was 0.22% [at 15.8 µM]. In addition, the cytotoxicity increase in assay [16] was 19.7% [at 15.8 µM].
As to `Cc1nnc(SCC2=C(C(=O)O)N3C(=O)[C@@H](NC(=O)Cn4cnnn4)[C@H]3SC2)s1`, the Potency result in assay [1], in assay [2], in assay [3], in assay [5], in assay [17] and in assay [8] was “inactive” in each case. Also, the Potency result in assay [18], in assay [10], in assay [13], in assay [19], in [15] and in [16] was “inactive” throughout.
For the compound `FC(F)(F)c1ccccc1`, the Potency entry in [1], in assay [2], in assay [5], in assay [6], in assay [7] and in assay [17] was “inactive” in each case. Further, the Potency result in [8], in assay [10], in assay [11], in [13], in [19] and in assay [14] was “inactive” each time. In addition, the Potency result in assay [16] was “inactive”. In addition, in assay [9], the compound was called inactive. In assay [12], the activity change, positive = activation is 2.08%.
Regarding `Cc1c[nH]c(=S)[nH]c1=O`, the Potency entry in assay [1], in assay [2], in assay [20], in [4], in assay [5] and in [8] was “inactive” throughout. The Potency entry in assay [18], in assay [10], in assay [13], in assay [19], in assay [14] and in assay [15] was “inactive” in each case. In addition, the Potency result in [16] was “inactive”. For the same compound, in assay [9], the outcome was inactive.
As to `O=C(O)c1ccccc1Nc1cc(Cl)ccc1C(=O)O`, in assay [1], the activity change, negative = inhibition is -7.25% [at 23.6 µM]. For the same compound, the viability change, negative = cytotoxic is -10% [at 19 µM] in assay [2] and -4.89% [at 19 µM] in [5]. Besides, the activity, negative = inhibition in [20] was -20% [at 19 µM]; in assay [6] it was 1.12% [at 19 µM]; in assay [11], -10.4% [at 19 µM]. In addition, the activation in [4] was -3.13% [at 19 µM]; in assay [7], 0.171% [at 19 µM]; in assay [17], -5.91% [at 19 µM]; in [9] it was -1.19% [at 15.8 µM]. In addition, the activation (H2AX phosphorylation) in assay [18] was 5.25% [at 31.6 µM]. The activity change, positive = activation in assay [12] was -5.59% [at 19 µM]. In [13], the activity change, negative = cytotoxicity was -0.715% [at 15.8 µM]. Further, in [14], the cytotoxicity is 1.27% [at 15.8 µM]. The activity change, negative = cytotoxic in assay [15] is -5.11% [at 15.8 µM]. Besides, the cytotoxicity increase in [16] was -12.4% [at 15.8 µM].
